Source: the supplement of paper PMC3334620
Whole data set: some 33,000 sequences, median “E-score (-0.5 to 0.5)” near -0.032, cut for the highest 2% near 0.36. The list comes from a sample in which the highest values are over-represented; it also holds similar and randomly drawn sequences.

Molecular target: T1, Sko1 (UniProt Q02100)
T1 sequence: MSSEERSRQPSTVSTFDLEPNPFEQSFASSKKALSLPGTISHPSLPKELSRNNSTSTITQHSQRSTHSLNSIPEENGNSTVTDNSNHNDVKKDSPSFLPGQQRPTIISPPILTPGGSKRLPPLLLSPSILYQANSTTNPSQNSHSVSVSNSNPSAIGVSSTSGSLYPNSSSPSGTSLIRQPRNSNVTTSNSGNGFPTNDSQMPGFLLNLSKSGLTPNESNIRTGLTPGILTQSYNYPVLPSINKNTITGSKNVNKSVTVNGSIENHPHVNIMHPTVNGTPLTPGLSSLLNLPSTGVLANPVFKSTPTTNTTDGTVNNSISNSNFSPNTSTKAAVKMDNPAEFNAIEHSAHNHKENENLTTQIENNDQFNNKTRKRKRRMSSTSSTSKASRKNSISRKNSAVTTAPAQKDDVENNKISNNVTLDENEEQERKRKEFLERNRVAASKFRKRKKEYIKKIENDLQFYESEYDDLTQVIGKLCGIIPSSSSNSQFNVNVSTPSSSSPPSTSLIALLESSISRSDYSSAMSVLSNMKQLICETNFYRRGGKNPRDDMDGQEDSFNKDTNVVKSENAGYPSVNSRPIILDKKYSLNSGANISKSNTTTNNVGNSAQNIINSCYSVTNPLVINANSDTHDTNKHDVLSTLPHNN
Assay: PBM E-score (8-mer binding enrichment) (E-score (-0.5 to 0.5)); higher = stronger / more preferred TF binding
Conditions: protein concentration: 200 nM; construct: GST-full length
Method in brief: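 Each ungapped eight-base word and its reverse complement, pooled, received an E-score from the Universal PBM Analysis Suite. Underlying scans, normalised with masliner, recorded fluorescent anti-GST bound to GST-tagged yeast transcription factors. These were applied at about 100-200 nM to universal all-10-mer Agilent arrays double-stranded by primer extension.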

Sequence	PBM E-score
AATAACGT	0.426
CGGTGACG	0.449
CGTGACGA	0.411
ATGATCTG	0.151
CACGCGTC	0.291
AGCGACAG	-0.155
AGCCGTAT	-0.0778
CGTCACTC	0.418
CCTACGGA	-0.182
GTACGACA	0.326
ATAGCCTA	-0.0632
GGCGTGCA	-0.0639
AAAACGTC	0.409
AGAATCCC	-0.0186
AGTACATA	0.00479
CTGGTACA	-0.00751
ACGCGTAA	0.382
ATTACATG	0.324
CATGCGTC	0.161
GCGTGCCA	-0.151
GGTCCCAC	-0.0859
GGCATTGA	-0.104
ATCGTAAG	0.234
GGACGTCA	0.466
CGTATTAG	0.382

Sequence	PBM E-score
GCTGGAAC	-0.188
ACGTGGCA	0.297
ACCTACGG	-0.217
ACATTGAA	0.166
CCACATCA	0.175
CGCGTAGA	0.0669
AGCGCGAA	0.13
CCGTGTTC	-0.0799
ACTGACGA	0.364
CGTGATGA	0.36
GTTTAAGA	-0.0752
TATGACCA	0.178
AAAAGAAT	0.115
CGTATTAC	0.387
CGAGTGGA	-0.154
ACATGACA	0.217
CTTATGAC	0.374
ACTACGGG	-0.221
GCACTTAA	0.109
AGCTTCCT	0.0027
GTTGCACA	0.0444
ACCTATCT	-0.0547
CTGCGTTA	0.0283
CCGTGACG	0.396
TATCAGCA	0.0232

Sequence	PBM E-score
CGCTGTCC	-0.0275
AGTAGTAC	0.173
ACCTTCGT	0.0282
CTTTTTAA	0.112
GGATTCAC	-0.215
CGCGTAAG	0.352
AACTGAAG	0.0972
CCGTACTC	-0.132
ATAATGAT	0.278
CATTGACA	-0.0852
GACCAACA	0.17
AGCGAAAC	0.163
ATTACATA	0.386
ATGACGGA	0.419
AGTGCAGA	-0.0919
ATGTGCAC	-0.0142
AGCCGCAG	-0.223
GCTACGCA	0.294
ATTACGGC	0.303
AGTATACG	0.267
ACAAACCA	-0.0895
AGAACGGG	-0.124
CCGTAAAC	0.104
CCGTAGGC	-0.293
AGATATTC	0.0644

Sequence	PBM E-score
ACCGCATC	-0.161
GCACCTGC	-0.202
AGTGCTGG	-0.111
TACACGTA	0.453
AGATGTAA	0.256
AGGTGCTA	-0.0841
ATCGTCTC	-0.0603
GAATGACA	0.249
GGCGTATA	0.148
AGTGACAC	0.191
ACGTACCG	0.372
ACCTCCGG	-0.282
CGTAACAG	0.374
AGCCGGAG	0.0107
GCGGTCTA	0.0211
CTTCAGCA	-0.0157
CTACGTTA	0.406
ATAATTTA	0.222
GTAATTTA	0.366
CGCTAGCG	-0.26
AAGACGCC	-0.165
CTCGTACC	0.123
ATCATATA	0.244
AAGTAGCT	0.0695
CACGTGCA	0.329

Sequence	PBM E-score
ACTTCGAT	0.0534
ACGACGAC	0.00819
TCGCGACA	-0.0189
CATCATCA	0.361
AATTACGA	0.411
ACGTGACT	0.324
CATACGCA	0.392
CCCACTGC	-0.115
CAGTCGTC	0.0351
CAGGTTTC	-0.0189
ATCGTAAT	0.401
AGTAACAC	-0.0531
CTCGTATA	0.0394
AACGTTAC	0.321
AATCGTCT	0.0851
AACCTACC	-0.193
CAATGATC	0.0721
CTCATATA	0.0195
CTTAGGTC	0.0974
CGTCAGAC	0.394
CTTCGTGA	0.186
CCGTACTA	0.00949
ACGCGTAT	0.389
ATGGTGGC	-0.29
CAGGACCC	-0.221

Sequence	PBM E-score
ACGTGTAT	0.414
GACTCACC	-0.118
GGCCCTAA	-0.259
CTACATAA	0.194
TTACGCAA	0.466
CGTAACCA	0.389
AGCGAAGC	-0.0755
CGACGACA	0.0871
ACCGTACT	0.00383
AATGACGA	0.476
CTTGATGC	-0.116
ACTAAAGG	-0.0392
ACGTTATG	0.419
CCACGTCC	0.109
ACGTCAAT	0.46
CACGTAGA	0.39
AGGTTTAT	0.0336
ACCTCCAA	-0.189
GCAACCGA	-0.129
CTAATATA	0.302
AGTATTAG	0.00871
ATCCATGG	-0.237
AAGATCGT	0.0795
GGTGAGCA	-0.0791
AACCGTAA	0.0957

Sequence	PBM E-score
ACACATAA	0.262
CCGACCGG	-0.294
TGGTGCAA	-0.0842
ACAACGGA	0.00163
GCGACGGA	-0.237
CACTGATG	0.0771
GAAACGAA	0.115
CGTACATA	0.378
CCATCATC	0.0168
AATAACGG	0.138
GTACGGAC	-0.0428
ATTCACGG	0.095
ATACGCAT	0.375
ACTACGAA	0.289
GTGTGAGA	0.0436
GGTGCGTA	0.299
TGTTGCAA	0.131
GGTATTTA	0.0513
ATGTGACC	-0.0234
CTCACTAA	0.118
ACGTCGCC	0.327
CATTTGCG	0.179
CTTCGAAG	-0.208
